Screening results from PubChem.
The entries come from a sample that favours hits as a whole.
Dicer inh: human Dicer pre-microRNA cleavage inhibition; Q9UPY3; cat-ELCCA pre-miR-21 Dicer processing, chemiluminescence; stronger effect = higher value; z-score at 25 µM; 6% of 47,000 active; in the data active = z-score above about 3, passing the limit was not always enough;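 note: plate controls were vehicle for no effect and no enzyme for full effect; higher signal means more uncleaved substrate so more Dicer inhibition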
Starred values were filed as active, the others as inactive.

SMILES | Dicer inh
N#Cc1nc(COc2ccccc2Cl)oc1N1CCCC1 | -0.13
COc1ccc(CNCc2ccc3c(c2)OCO3)cc1OC | -0.8
Cc1ccc2nc(C)cc(N3CCOCC3)c2c1 | 4.4*
FC(F)(F)COc1ccc(-c2nnc(SCc3ccc(Cl)cc3)o2)cn1 | -0.25
Cc1cc2n(n1)C(c1ccc(Cl)cc1)Nc1c(C)cccc1-2 (configuration not stated) | 3.8*
N#CC1=C(OC(=O)c2cccc(C(F)(F)F)c2)c2ccc(Cl)cc2N(S(=O)(=O)c2ccc(Cl)cc2)CC1 | -0.68
O=c1nc(/C=C/c2ccccc2Cl)cc(C(F)(F)F)[nH]1 | 1.9
CN(C)CCOC(=O)c1c[nH]c2ccccc12 | -0.97
CSc1sc(C(=O)O)c(N)c1S(=O)(=O)C(C)C | -1.3
CN1C(=O)C(O)N(c2ccccc2)C1=O (configuration not stated) | -7.5
CCOc1c(N2CCOCC2)c(=O)c1=O | 0.88
Cc1ccc(Oc2ccc(-c3nc(N)nc(N)n3)cc2)cc1C | 1.8
CCCCC1(O)CC(c2ccc(OC)cc2)NC(c2ccc(OC)cc2)C1C (configuration not stated) | 3.2*
O=C1c2ccccc2NC(c2ccccc2O)N1c1ccc(F)cc1 (configuration not stated) | -0.68
NNC(=O)c1cccn1-c1ccc(F)cc1 | -0.26
Cc1ccc(-n2nnnc2-c2cnc(-c3ccccc3)nc2-c2ccccc2)cc1 | -2.2
CCOCCOC(=O)C1=C(C)NC2=C(C(=O)CC(c3ccccc3)C2)C1c1ccccc1OCC (configuration not stated) | 2.6
Cc1cccc(Oc2coc3cc(OC(=O)c4ccncc4)ccc3c2=O)c1 | 28*
Nc1ccc(-c2nc3ccc(-c4nc5ccc(N)cc5[nH]4)cc3[nH]2)cc1 | 2.1
O=C(C1CC1)N1c2ccccc2CCc2ccccc21 | 2.8
COc1cccc(O)c1C(=O)Nc1cccc([N+](=O)[O-])c1 | -0.2
COC(=O)C1=C(C)Nc2c(c(=O)n(C)c(=O)n2C)C1c1ccc(Br)cc1 (configuration not stated) | 3.4*
